About 83,000 compounds went through this panel and 20% of them were active in at least one assay; those are over-represented in the sample as a whole.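 The endpoint reported here, percent growth, reads 100 for growth as untreated, 0 for no net growth and -100 for all cells dead.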 Values without a mark were called inactive. The source made the active and inactive calls. How the source made its calls: active means growth percent below 10; inactive means the rest.
Each compound was assayed on NCI-H23 lung (assay: NCI-60 one-dose screen, 48 h (100 = growth as untreated, 0 = no growth, -100 = all killed)). Conditions: 10 µM.

Structure (SMILES)	growth
COc1ccc(C(=O)N2C=Cc3ccccc3C2C#N)cc1 (stereo not given)	95.3%
O=c1cn[nH]c2ccc(Br)cc12	97.6%
O=[N+]([O-])c1ccc(/C(=C/c2ccccc2)[n+]2ccccc2)cc1	113%
CCOc1ccccc1/C=N\N=C(\N)N/N=C/c1ccccc1OCC	23.7%
NC1=CC(=O)C(=O)c2cccnc21	18.7%
COc1ccc(-c2nn(-c3cccc(Cl)c3)cc2-c2c(C#N)c(N)n(N)c(=O)c2C#N)cc1	66.9%
COc1ccc(-c2nn(-c3cccc(Cl)c3)cc2-c2c(C#N)c(=O)n3[nH]c(-c4ccc(C)cc4)nc3c2C#N)cc1	75.3%
Nc1ncc(-c2cnn(C3CCNCC3)c2)cc1-c1nc2ccccc2o1	20.2%
COC(=O)CC[C@@H](C)[C@H]1CC[C@H]2[C@@H]3CC[C@@H]4C[C@H](O)CC[C@]4(C)[C@H]3C[C@H](O)[C@]12C	116%
Cc1ccc(C(=O)C2C(=O)C3CCC2C3)cc1 (stereo not given)	94.4%
S=C1N(c2ccccc2)CN(C2CCCCC2)CN1c1ccccc1	100%
COc1ccc(/C(=N\N)C(=O)c2ccccc2)cc1 (tested in a mixture with another compound)	96.8%
COC(=O)c1c[nH]c2cc(OC(C)C)c(OC(C)C)cc2c1=O	97.6%
O[C@@H]1CO[C@H]2[C@@H]1OC[C@@H]2O	109%
CC(=O)Nc1ccc(S(=O)(=O)c2ccnc3cc(Cl)ccc23)cc1	68.2%
COC(=O)C1OC1c1cc([N+](=O)[O-])ccc1OC (stereo not given)	93%
Cc1cc(NC(=O)c2ccc(C)c(Nc3nccc(-c4cccnc4)n3)c2)cc(-n2cnc(C)c2)c1	67.6%
c1ccc(/C(=N\Nc2ccc3ccccc3n2)c2ccccn2)cc1	21.3%
COc1cc2c(Nc3ccc(-c4ccc(N)cc4)cc3)ncnc2c(OC)c1OC	70.6%
COc1nc2c(c(=O)n1C)CN(c1ccccc1)C(=O)C(C)N2 (stereo not given)	95.7%

Structure (SMILES)	growth
Cc1cc(Cl)ccc1Nc1nc(C(F)(F)F)ccc1C(=O)N/N=C/c1c(Cl)cccc1Cl	19%
CN(C)CCC1(c2ccccc2)CCN(C)C1=O (stereo not given)	103%
CCOC(=O)N/N=C/c1ccc(OC)c(OC)c1	113%
CC(C)(C)OC(=O)CC(S(=O)(=O)c1ccccc1)S(=O)(=O)c1ccccc1	102%
CN(C)c1ncnc2c1nnn2C1OC(CO)C(O)C1O (stereo not given)	4.79% (active)
Nc1cc(-c2ccc(Cl)cc2)nn1-c1nc2ccccc2nc1Cc1ccccc1	81.5%
Fc1ccc(C(c2ccc(F)cc2)C(Cl)Cl)cc1	100%
COc1ccc(/C=C2\CCCC3C2=Nc2ccccc2NC3c2ccc(OC)cc2)cc1 (stereo not given)	78.7%
O=C(c1ccccc1)N(C(=O)c1ccccc1)N1CCCC1	96.4%
CCCCCCCCCCCC[n+]1c(C)cc(N)c2ccccc21	-36.8% (active)
Cc1cn(-c2cc(F)cc(NC(=O)c3ccc(C)c(Nc4nccc(-c5cccnc5)n4)c3)c2)cn1	94.2%
O=C1NC(=O)c2c(CCCSc3nc4ccccc4c(=O)n3CCc3ccccc3)cccc21	76.7%
Cc1cc(O)ccc1C1=NN(c2ccc(S(C)(=O)=O)cc2)C(=O)CC1	32.9%
N#Cc1c(-c2ccc(Cl)cc2)n(O)c2ccccc12	-13.5% (active)
O=C(N/N=C/c1c(Cl)cccc1Cl)c1ccccc1Nc1cccc(C(F)(F)F)c1	102%
O=c1c(Br)ccc(Br)cc1Br	-51.8% (active)
N#CC1=CC2CN(Cc3ccccc3)C1C1C(=O)N(c3ccccc3)C(=O)C21 (stereo not given)	88%
Nc1nc(-c2ccc(Cl)cc2)cc(-c2cc3ccccc3oc2=O)n1	92.5%
COc1ccc(C(=O)c2ccccc2CN2C(=O)c3ccccc3C2=O)cc1	91.7%
CCc1ccc(C2=NN(c3ccc(S(C)(=O)=O)cc3)C(=O)CC2)cc1	-4.83% (active)

The compounds below were run on NCI-H226 lung in the same assay as above. Conditions: 10 µM.

Structure (SMILES)	growth
COc1ccc(C(=O)N2C=Cc3ccccc3C2C#N)cc1 (stereo not given)	87.7%
O=c1cn[nH]c2ccc(Br)cc12	100%
O=[N+]([O-])c1ccc(/C(=C/c2ccccc2)[n+]2ccccc2)cc1	105%
CCOc1ccccc1/C=N\N=C(\N)N/N=C/c1ccccc1OCC	59.1%
NC1=CC(=O)C(=O)c2cccnc21	82.4%
COc1ccc(-c2nn(-c3cccc(Cl)c3)cc2-c2c(C#N)c(N)n(N)c(=O)c2C#N)cc1	66.5%
COc1ccc(-c2nn(-c3cccc(Cl)c3)cc2-c2c(C#N)c(=O)n3[nH]c(-c4ccc(C)cc4)nc3c2C#N)cc1	57.5%
Nc1ncc(-c2cnn(C3CCNCC3)c2)cc1-c1nc2ccccc2o1	15.8%
COC(=O)CC[C@@H](C)[C@H]1CC[C@H]2[C@@H]3CC[C@@H]4C[C@H](O)CC[C@]4(C)[C@H]3C[C@H](O)[C@]12C	102%
Cc1ccc(C(=O)C2C(=O)C3CCC2C3)cc1 (stereo not given)	99.2%
S=C1N(c2ccccc2)CN(C2CCCCC2)CN1c1ccccc1	98.7%
COc1ccc(/C(=N\N)C(=O)c2ccccc2)cc1 (tested in a mixture with another compound)	95.6%
COC(=O)c1c[nH]c2cc(OC(C)C)c(OC(C)C)cc2c1=O	92.9%
O[C@@H]1CO[C@H]2[C@@H]1OC[C@@H]2O	109%
CC(=O)Nc1ccc(S(=O)(=O)c2ccnc3cc(Cl)ccc23)cc1	78.1%
COC(=O)C1OC1c1cc([N+](=O)[O-])ccc1OC (stereo not given)	100%
Cc1cc(NC(=O)c2ccc(C)c(Nc3nccc(-c4cccnc4)n3)c2)cc(-n2cnc(C)c2)c1	-17.6% (active)
c1ccc(/C(=N\Nc2ccc3ccccc3n2)c2ccccn2)cc1	3.53% (active)
COc1cc2c(Nc3ccc(-c4ccc(N)cc4)cc3)ncnc2c(OC)c1OC	78.6%
COc1nc2c(c(=O)n1C)CN(c1ccccc1)C(=O)C(C)N2 (stereo not given)	95.6%

Structure (SMILES)	growth
Cc1cc(Cl)ccc1Nc1nc(C(F)(F)F)ccc1C(=O)N/N=C/c1c(Cl)cccc1Cl	7.42% (active)
CN(C)CCC1(c2ccccc2)CCN(C)C1=O (stereo not given)	95.7%
CCOC(=O)N/N=C/c1ccc(OC)c(OC)c1	97.9%
CC(C)(C)OC(=O)CC(S(=O)(=O)c1ccccc1)S(=O)(=O)c1ccccc1	94.5%
CN(C)c1ncnc2c1nnn2C1OC(CO)C(O)C1O (stereo not given)	39.9%
Nc1cc(-c2ccc(Cl)cc2)nn1-c1nc2ccccc2nc1Cc1ccccc1	84.3%
Fc1ccc(C(c2ccc(F)cc2)C(Cl)Cl)cc1	105%
COc1ccc(/C=C2\CCCC3C2=Nc2ccccc2NC3c2ccc(OC)cc2)cc1 (stereo not given)	94.9%
O=C(c1ccccc1)N(C(=O)c1ccccc1)N1CCCC1	92.7%
CCCCCCCCCCCC[n+]1c(C)cc(N)c2ccccc21	11.1%
Cc1cn(-c2cc(F)cc(NC(=O)c3ccc(C)c(Nc4nccc(-c5cccnc5)n4)c3)c2)cn1	-12.3% (active)
O=C1NC(=O)c2c(CCCSc3nc4ccccc4c(=O)n3CCc3ccccc3)cccc21	82.9%
Cc1cc(O)ccc1C1=NN(c2ccc(S(C)(=O)=O)cc2)C(=O)CC1	93.3%
N#Cc1c(-c2ccc(Cl)cc2)n(O)c2ccccc12	75.7%
O=C(N/N=C/c1c(Cl)cccc1Cl)c1ccccc1Nc1cccc(C(F)(F)F)c1	99.4%
O=c1c(Br)ccc(Br)cc1Br	97.5%
N#CC1=CC2CN(Cc3ccccc3)C1C1C(=O)N(c3ccccc3)C(=O)C21 (stereo not given)	97.7%
Nc1nc(-c2ccc(Cl)cc2)cc(-c2cc3ccccc3oc2=O)n1	88.9%
COc1ccc(C(=O)c2ccccc2CN2C(=O)c3ccccc3C2=O)cc1	102%
CCc1ccc(C2=NN(c3ccc(S(C)(=O)=O)cc3)C(=O)CC2)cc1	69.1%
